Marburg entry inh – inhibitors of Marburg virus binding or cell entry | Marburg virus pseudotyped entry inhibition, cell reporter | Potency, µM (highest dose often 37.8 µM), without a hit: top-dose activity change, negative = inhibition, most hits filed as inhibitors | hit rate 1.8% among 300,000 | AID 540276; calls by dose curve; tested in HEK293 cells
AmpC no deterg – inhibitors of E. coli AmpC beta-lactamase without detergent. Potency, µM (titrated, usually from 57.1 µM), without a hit: top-dose activity change, negative = inhibition, hits mostly inhibitors. hit rate 0.52% among 330,000. AmpC nitrocefin hydrolysis, absorbance 480 nm, 0.0001% Triton. AID 485341;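 also: plate controls were no compound for no effect and no enzyme for full effect; nearly all actives have a fitted effect of over 20% in size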
Target sequence (P00811 whole entry, looked up): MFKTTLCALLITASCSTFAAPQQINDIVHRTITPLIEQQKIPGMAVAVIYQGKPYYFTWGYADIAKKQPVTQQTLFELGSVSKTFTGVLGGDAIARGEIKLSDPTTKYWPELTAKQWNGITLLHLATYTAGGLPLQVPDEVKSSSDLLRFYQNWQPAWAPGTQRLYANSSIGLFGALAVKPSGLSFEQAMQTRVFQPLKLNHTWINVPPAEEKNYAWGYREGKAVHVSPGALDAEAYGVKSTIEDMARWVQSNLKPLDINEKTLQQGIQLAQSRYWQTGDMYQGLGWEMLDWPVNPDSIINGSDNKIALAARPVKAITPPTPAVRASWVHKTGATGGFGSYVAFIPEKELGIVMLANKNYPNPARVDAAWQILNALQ
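AmpC (5.3 nM in the dispensed reagent) in 20 mM phosphate pH 7.0 with 0.01% (detergent screen) or 0.0001% Triton X-100 was preincubated with compounds for 15 min at room temperature. Nitrocefin was then added from an 800 uM solution, and hydrolysis was followed at 480 nm.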
AmpC inh detg – AmpC beta-lactamase inhibition with detergent present | P00811 | AmpC hydrolysis of nitrocefin, absorbance 480 nm, 0.01% Triton | Potency, µM (top dose mostly 114 µM), for the others: at the top dose activity change, negative = inhibition, most hits filed as inhibitors | hit rate 0.041% among 370,000 | AID 485294;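 also: 0% = no-compound wells and -100% = no-enzyme wells; nearly all actives have a fitted effect of over 25% in size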
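20 mM phosphate pH 7.0 + 0.01% (detergent screen) or 0.0001% Triton X-100; 5.3 nM AmpC reagent; cpd preinc 15 min RT; nitrocefin (800 uM stock) to start; A480 q20 s × 4 min; Activity was normalised to no-enzyme and no-compound control wells.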
Lassa entry inh – Lassa virus entry inhibition; Lassa virus pseudotype entry inhibition, cell reporter; Potency, µM (highest dose often 37.9 µM), inactives show at the highest dose activity change, negative = inhibition, hits mostly inhibitors; hit rate 1.2% among 300,000; AID 540256; calls by dose curve; tested in HEK293 cells; also: nearly all actives have a fitted effect of over 50% in size
AMA1-RON2 inh – AMA1-RON2 (P. falciparum) interaction inhibition. AlphaScreen AMA1-biotinylated RON2 peptide binding. Potency, µM (series often up to 58.2 µM), for inactives: top-dose activity change, negative = inhibition, hits mostly inhibitors. hit rate 0.2% among 360,000;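 also: 0% = vehicle wells and -100% = peptide control; nearly all actives have a fitted effect of over 45% in size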
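AMA1 (3D7) with his tag at 25 nM final met compounds first, then biotinylated RON2 peptide at 25 nM; detection used donor plus acceptor beads, 10 µg/mL apiece, read by AlphaScreen after 30 min at room temperature.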
* marks the source's active call; other numbers are inactive results; ? = inconclusive; / = no result shown; ! = a repeat was not active; [ ] = another dose, or the depositor's remark. Sampled rows, rich in hits. Any-hit rate of the full collection: about 2.3%. Unless noted, calls follow the shape of the dose curve; as a rule, active = well fitted curve in the direction sought with a large enough effect; inconclusive = small, poorly fitted or top-dose-only effect, or another doubt; inactive = no such curve, though single readings can be large; an effect the other way counts as inactive or inconclusive. Unless noted, % is scaled to controls: 0 for no effect and ±100 for the full control effect; potency is read from the fitted curve at half-maximal effect.

SMILES | Marburg entry inh | AmpC no deterg | AmpC inh detg | Lassa entry inh | AMA1-RON2 inh
O=C(CCl)N(O)c1ccc(C=Cc2ccccc2)cc1 | ? | / | / | 8.9µM* | ?
Cc1cc(-c2ccc(C(C)C)c(S(=O)(=O)N3CCOc4ccccc43)c2)on1 | 3.2µM* | -8% | -2% | ? | -7%
Cc1ccn2c(C(=O)CSc3ccc(Cl)cc3)c(C)nc2c1 | -4% | 0.32µM* | -4% | 4% | -1%
COc1ccc(Br)cc1CSC(=N)N | 13µM* | -30% | -6% | 0%[46.1 µM] | 4%
COc1ccc(/C=N/Nc2cc(OC)ncn2)cc1 | ? | -16% | -1% | 10µM* | -17%
CC1CCN(CCCOc2ccc(Br)cc2Cl)CC1 | ? | 24% | ? | ? | 16%
COc1ccc(C(=O)O/N=C(\N)c2ccccc2Cl)cc1OC | 11µM* | -8% | -6% | 4.5µM* | 12%
CC1=C(C(=O)Nc2ccccc2)C(c2cccnc2)n2nc(SCc3ccccc3Cl)nc2N1 (stereo not given) | 6%[46.1 µM] | / | 2% | 13%[46.1 µM] | /
COc1ccc(NC(=O)c2oc3ccc(S(=O)(=O)N4CCC5(CC4)OCCO5)cc3c2C)cc1 | 21µM*! | 101% | -3% | ? | -5%
CC(C)=CCN1C(=O)[C@@]2(CC(C)=C[C@@H](COCc3ccccc3)O2)c2ccccc21 | 3%[14.2 µM] | / | / | ? | /
COc1ccc(C2C(C#N)=C(N)Oc3cc(N)ccc32)cc1 (stereo not given) | / | -25% | -15% | / | 0%
CCOC(=O)C1=C(c2ccccc2)NC(SCC(=O)Nc2ccccc2C)=C(C#N)C1c1ccco1 (stereo not given) | 23µM* | -42% | -6% | ? | 10%
O=C(c1cc(-c2ccccc2)n[nH]1)N1CCc2c([nH]c3ccccc23)C1c1ccccn1 (stereo not given) | 5.6µM* | 14% | 1% | ? | -30%
O=C(Nc1cccc(S(=O)(=O)N2CCOCC2)c1)c1ccc2c(=O)n3c(nc2c1)CCCCC3 | ? | 78% | -6% | ? | -11%
CCCSc1nnc2c(n1)OC(c1sccc1C)Nc1ccccc1-2 (stereo not given) | ? | / | -15% | 28%[46.1 µM] | /
Cc1ccc2nc(N3CCN(S(=O)(=O)c4ccc(C)c(Cl)c4)CC3)c(C#N)cc2c1 | 4.6µM* | -38% | ? | ? | 42%
Cc1ccc2nc(/C(C#N)=C/c3cccc(Br)c3)[nH]c2c1 | ? | / | -13% | -12%[46.1 µM] | /
Cc1oc2ccc(O)c(CN3CCCCCC3)c2c1C(=O)Nc1cccc(Cl)c1C | ? | / | -6% | ? | /
CC(C)COC(=O)c1ccc2[nH]c(O)c(C=Nc3ccc(S(N)(=O)=O)cc3)c2c1 | / | / | / | 1µM* | /
O=C(CN1C(=O)C2(SCC(=O)N2c2cccc(Cl)c2)c2ccccc21)NCCc1ccccc1 (stereo not given) | / | / | 3% | ? | /
Cc1cccc(CSc2nnnn2-c2ccccc2)c1 | ? | -25% | -22% | 10µM* | 94%
COc1ccc(/C=C2\CCCC3C2=NN(C(=O)c2ccco2)C3c2ccc(OC)c(OC)c2)cc1OC (stereo not given) | ? | 65% | -1% | ? | 1%
O=C(CCCCCNc1nc(=S)[nH]c2ccccc12)NCCc1c[nH]c2ccccc12 | ? | -57% | ? | -5% | 45%
N/C(=N\N=C\c1ccc(O)cc1)c1nonc1N | 21µM* | -27% | -6% | ? | -1%
CN1C(=O)N=C2N=CN(C)C2C1=O (stereo not given) | 4% | / | / | / | /
SMILES | Marburg entry inh | AmpC no deterg | AmpC inh detg | Lassa entry inh | AMA1-RON2 inh
CC(C)CCNC(=O)CN1C(=O)c2cccnc2Oc2ccccc21 | 8%[46.1 µM] | / | -2% | ? | /
CC(C)(C)c1ccc(C(=O)Nc2cccc3c(=O)[nH][nH]c(=O)c23)cc1 | ? | -49% | 1% | 7.1µM* | -8%
COc1ccc(NC(=O)/C=C/c2cc(Br)ccc2OC)cc1 | 12% | -34% | 3% | -5% | 33%
C=CCOc1ccc(/C(O)=C2\C(=O)C(=O)N(CCN(C)C)[C@@H]2c2cccs2)cc1 | 7%[46.1 µM] | / | / | / | /
COc1cc2nc(/C=C/c3ccc(N(C)C)cc3)sc2cc1SC | 8% | -13% | -5% | ? | 18µM*
O=C(C=Cc1ccccc1Cl)c1ccccc1 | ? | / | / | 1%[46.1 µM] | 11%
COC(=O)/C=c1\s/c(=C(/C#N)C(=O)N2CCCCC2)n(-c2ccccc2)c1=O | -33% | / | / | / | /
CCOC(=O)CN1CC23C=CC(O2)C(C(=O)NC2CCCCCC2)C3C1=O (stereo not given) | / | -3% | -12% | / | 5%
COc1ccc(N2CCN(C(=O)Cc3ccc(Cl)cc3)CC2)cc1 | 5% | 22% | -8% | ? | 18µM*
Cc1cccc(Nc2nc(NCc3ccco3)c3ccccc3n2)c1 | ? | -29% | -5% | 5.8µM* | ?
CN(C)c1ccc(/C=C/C(=O)c2ccccc2O)cc1 | ? | -43% | 6% | 22% | 14µM*
CCOC(=O)N1CCC(NC(=O)Cn2cc3c(n2)CCCC3)CC1 | / | 2.8µM* | ? | / | -19%
C/C(=N/NC(=O)c1cc(C2CC2)[nH]n1)c1cccs1 | 10µM* | -15% | 2% | 2.6µM* | 37%
CCCN(CCC)c1nn2c(=O)c(C(=O)NCc3cc(Br)ccc3OC)cnc2s1 | / | / | -4% | -10%[46.1 µM] | /
Cc1ccc(C)c(Cn2nnc3c(=O)[nH]c(C4CCN(C(=O)c5cccs5)CC4)nc32)c1 | ? | 23% | -5% | ? | -7%
COc1cccc(NS(=O)(=O)c2ccc3[nH]cc(C(=O)NC(C)c4ccccc4)c(=O)c3c2)c1 (stereo not given) | 8%[46.1 µM] | / | 6% | 2%[46.1 µM] | /
Cc1c(O)ccc2c(CN(C)Cc3ccccc3)cc(=O)oc12 | 12µM* | -2% | 7% | ? | -1%
O=C1c2cccc3cccc(c23)C(=O)N1OS(=O)(=O)c1ccccc1 | 5% | ? | -3% | 12% | 2%
Cc1cccn2c(=O)c3cc(C(=O)NCCN4CCOCC4)c(=N)n(CCCN4CCOCC4)c3nc12 | 7.9µM* | -2% | -2% | ? | 44%
O=C1N=c2ccccc2=NC1C(=O)c1ccccc1 (stereo not given) | 6% | / | / | / | /
COc1ccc(OC)c(N/C=C/C(=O)c2ccccc2)c1 | 1µM* | -8% | -11% | ? | 6%
O=C(O)C1CCCN1c1nc(-c2ccc(Cl)c(Cl)c2)cc(C(F)(F)F)n1 (stereo not given) | 0.5µM* | -22% | -4% | ? | 5%
CC[C@@H](C)[C@H]1O[C@]2(CC[C@@H]1C)C[C@@H]1C[C@@H](C/C=C(\C)[C@@H](O[C@H]3C[C@H](OC)[C@@H](O[C@H]4C[C@H](OC)[C@@H](O)[C@H](C)O4)[C@H](C)O3)[C@@H](C)/C=C/C=C3\CO[C@@H]4[C@H](O)C(C)=C[C@@H](C(=O)O1)[C@]34O)O2 | 6.3µM* | / | / | ? | /
COc1cc(SC)ccc1C(=O)Nc1ncc(C)s1 | 1.5µM* | 33% | 7% | ? | -2%
